This note sets out measurements from PubChem BioAssay (Tox21).

SMILES strings stand for the structures. Unmarked numbers belong to inactive results. Records with an inconclusive call do not appear. Active and inactive are the calls of the source. Calls come from the whole dose curve.

Experiment [1] deals with Acetylcholinesterase (Homo sapiens) (UniProt P22303). The experiment can be described thus: Acetylcholinesterase (AChE) small molecule antagonists: colormetric cell-based qHTS assay (AID 1347395). Note: nearly all actives have a fitted effect of over 30% in size. In outline:
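Colorimetric read-out: DTNB detects thiocholine released when cellular AChE in SH-SY5Y cells hydrolyses acetylthiocholine. Cells attached overnight, received compound for 30 min at 37 C, then substrate mix for 90 min at 37 C.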
(In general: In qHTS, concentration-response curves come from the screen itself.)

Experiment [2] shares this target. The experiment can be described thus: Acetylcholinesterase (AChE) small molecule antagonists: enzyme-based qHTS assay (AID 1347397). Note: nearly all actives have a fitted effect of over 55% in size. Note: potency is the fitted concentration of half-maximal effect. The settings on record: Potency: AChE enzyme activity inhibition; outcome: AChE enzyme activity inhibition. The method in brief:
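In this quantitative HTS, compounds from the Tox21 10K collection were preincubated 30 min at ambient temperature with recombinant human AChE dispensed at 50 mU/mL. Hydrolysis of acetylthiocholine was then followed for 10 min by DTNB colour development.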

The target is the same in experiment [3]. Briefly: Acetylcholinesterase (AChE) small molecule antagonists: fluorescence cell-based qHTS assay (AID 1347398). Note: nearly all actives have a fitted effect of over 50% in size. The following applies: Potency: AChE activity; outcome: AChE activity. In outline:
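Cells (SH-SY5Y) attached overnight, were dosed with compound or DMSO vehicle for 30 min at 37 C, and then incubated 40 min at room temperature with acetylthiocholine and Thiolite Green; green fluorescence indexed AChE activity.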

For experiment [4] the target is unchanged. The experiment can be described thus: Acetylcholinesterase (AChE) small molecule antagonists: enzyme-based qHTS assay with human liver microsomes (AID 1347399). Note: nearly all actives have a fitted effect of over 60% in size. The settings on record: Potency: qHTS inhibition; outcome: qHTS inhibition. In outline:
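Recombinant human AChE (50 mU/mL in the enzyme mix) and human liver microsomes (0.25 mg/mL final) were preincubated with compound and NADPH (0.25 mg/mL final) for 30 min at 37 C. Acetylthiocholine/DTNB was then added; thiocholine was read colorimetrically after 10 min at room temperature.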
% is set by controls: 0 for no effect and ±100 for the full control effect.

Sequence of Acetylcholinesterase (Homo sapiens) (P22303 whole entry, looked up): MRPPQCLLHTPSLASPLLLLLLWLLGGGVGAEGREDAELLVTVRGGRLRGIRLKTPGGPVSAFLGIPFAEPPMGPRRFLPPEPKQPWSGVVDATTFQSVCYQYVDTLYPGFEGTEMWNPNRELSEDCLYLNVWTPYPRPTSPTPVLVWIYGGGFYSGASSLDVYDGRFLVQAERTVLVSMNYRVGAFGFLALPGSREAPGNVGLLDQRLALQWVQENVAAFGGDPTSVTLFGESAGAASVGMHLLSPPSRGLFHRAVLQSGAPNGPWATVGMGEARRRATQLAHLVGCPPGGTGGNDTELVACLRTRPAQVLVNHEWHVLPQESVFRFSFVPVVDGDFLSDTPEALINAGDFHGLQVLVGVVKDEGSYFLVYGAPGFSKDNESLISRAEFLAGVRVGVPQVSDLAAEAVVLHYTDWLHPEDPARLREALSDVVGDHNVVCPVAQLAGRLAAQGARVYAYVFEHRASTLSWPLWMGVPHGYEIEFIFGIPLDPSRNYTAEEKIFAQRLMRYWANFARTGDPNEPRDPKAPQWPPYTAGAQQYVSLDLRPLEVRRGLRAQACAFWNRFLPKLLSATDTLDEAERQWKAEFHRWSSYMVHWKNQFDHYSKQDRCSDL

Take `CC(C)(C)C(=O)/C=C/c1ccc(Cl)cc1`: the Potency result in experiment [1], in experiment [2], in experiment [3] and in experiment [4] was “inactive” throughout.
On to `Cc1ccc(CO)cc1`, for which the Potency result in experiment [1], in experiment [2], in experiment [3] and in experiment [4] was “inactive” each time.
With `CC(O)CN(CCCN(C)C)CCCN(C)C` (stereo unspecified), the Potency entry in experiment [1], in experiment [2], in experiment [3] and in experiment [4] was “inactive” in each case.
With `O=S(=O)(O)c1cc(I)c(O)c2ncccc12`, the Potency entry in experiment [1], in experiment [2], in experiment [3] and in experiment [4] was “inactive” in each case.
On to `CCCCNCCCC`, for which the Potency entry in experiment [1], in experiment [2], in experiment [3] and in experiment [4] was “inactive” throughout.
`C=CC(C)(CCC=C(C)C)OC=O` (stereo unspecified): the Potency result in experiment [1], in experiment [2], in experiment [3] and in experiment [4] was “inactive” each time.
For `Cc1ccc(Nc2ccc(O)c3c2C(=O)c2ccccc2C3=O)cc1`, the Potency entry in experiment [1], in experiment [2], in experiment [3] and in experiment [4] was “inactive” in each case.
As for `ON=C1CCCC1`, the Potency result in experiment [1], in experiment [2], in experiment [3] and in experiment [4] was “inactive” in each case.
In the case of `N#CCCOCCOCCC#N`, the Potency result in experiment [1], in experiment [2], in experiment [3] and in experiment [4] was “inactive” throughout.
`CCO[Si](C)(OCC)OCC`: the Potency result in experiment [1], in experiment [2], in experiment [3] and in experiment [4] was “inactive” throughout.
Regarding `Cc1[nH]cnc1-c1ccc(Cl)cc1`, the Potency entry in experiment [1], in experiment [2], in experiment [3] and in experiment [4] was “inactive” in each case.
As to `N#Cc1cscn1`, the Potency result in experiment [1], in experiment [2], in experiment [3] and in experiment [4] was “inactive” each time.
With `C/C=C/C(=O)Oc1c(CCCCCC(C)C)cc([N+](=O)[O-])cc1[N+](=O)[O-]`, the Potency entry in experiment [1], in experiment [3] and in experiment [4] was “inactive” throughout. Moreover, the Potency in experiment [2] is 71 µM (active).
In the case of `C=CC(=O)O[C@H]1C[C@@H]2CC[C@@]1(C)C2(C)C`, the Potency entry in experiment [1], in experiment [2], in experiment [3] and in experiment [4] was “inactive” throughout.
For `CC(=O)c1cnccn1`, the Potency result in experiment [1], in experiment [2], in experiment [3] and in experiment [4] was “inactive” in each case.
Consider `C#CCOC(=O)[C@@H](C)Oc1ccc(Oc2ncc(Cl)cc2F)cc1`, for which the Potency result in experiment [1], in experiment [2], in experiment [3] and in experiment [4] was “inactive” in each case.
In the case of `CCN(CC)CC`, the Potency entry in experiment [1], in experiment [2], in experiment [3] and in experiment [4] was “inactive” throughout.
With `CCCCCCCCCCCCCCCCCO`, in experiment [1], the activity, negative = inhibition is 0.97% [at 23.6 µM]. Also, the activity change, negative = inhibition in experiment [2] is -1.09% [at 23.6 µM]; in experiment [3], 0.561% [at 23.8 µM]; in experiment [4], 3.32% [at 23.6 µM].
For the compound `CC(C)(C)CC(C)(C)c1ccc(OCCO)cc1`, the Potency entry in experiment [1], in experiment [2], in experiment [3] and in experiment [4] was “inactive” in each case.
For the compound `CC1(C)CCC[C@]2(C)[C@H]3CCO[C@]3(C)CC[C@@H]12`, the Potency entry in experiment [1], in experiment [2], in experiment [3] and in experiment [4] was “inactive” throughout.
For the compound `CC(C)CCCC(C)(C)O`, the Potency result in experiment [1], in experiment [2], in experiment [3] and in experiment [4] was “inactive” in each case.
As to `Nc1ccc(S(=O)(=O)O)c(N)c1`, the Potency entry in experiment [1], in experiment [2], in experiment [3] and in experiment [4] was “inactive” in each case.
For the compound `C[C@H]1c2cccc(O)c2C(O)=C2C(=O)[C@]3(O)C(O)=C(C(N)=O)C(=O)[C@@H](N(C)C)[C@@H]3[C@@H](O)[C@@H]21`, the Potency result in experiment [1], in experiment [2], in experiment [3] and in experiment [4] was “inactive” in each case.
With `CN1CCN(C2=Nc3ccccc3Sc3ccc(Cl)cc32)CC1`, the Potency entry in experiment [1], in experiment [2], in experiment [3] and in experiment [4] was “inactive” each time.
In the case of `CNC(=O)C(c1ccccc1)c1ccccc1`, the Potency result in experiment [1], in experiment [2], in experiment [3] and in experiment [4] was “inactive” in each case.
As to `Cc1cncc(C)c1`, the Potency result in experiment [1], in experiment [2], in experiment [3] and in experiment [4] was “inactive” each time.
As to `OC[C@@H](O)[C@@H](O)CO`, the Potency entry in experiment [1], in experiment [2], in experiment [3] and in experiment [4] was “inactive” in each case.
`CCCCCCOC(=O)CCCCC`: the Potency result in experiment [1], in experiment [2], in experiment [3] and in experiment [4] was “inactive” each time.
On to `CCCCOC(=O)[C@@H](C)Oc1ccc(Oc2ccc(C(F)(F)F)cn2)cc1`, for which the Potency entry in experiment [1], in experiment [2], in experiment [3] and in experiment [4] was “inactive” in each case.
Turning to `CCCC(=O)OCc1ccccc1`, the Potency entry in experiment [1], in experiment [2], in experiment [3] and in experiment [4] was “inactive” in each case.
As to `C=CC(C)(CCC=C(C)C)OC(=O)C(C)C` (stereo unspecified), the Potency entry in experiment [1], in experiment [2], in experiment [3] and in experiment [4] was “inactive” throughout.
As for `COc1cccc([C@H](O)C2CCN(CCc3ccc(F)cc3)CC2)c1OC`, the Potency entry in experiment [1], in experiment [2], in experiment [3] and in experiment [4] was “inactive” throughout.
Consider `CC(=O)CCc1ccc(O)cc1`, for which the Potency entry in experiment [1], in experiment [2], in experiment [3] and in experiment [4] was “inactive” throughout.
Take `Clc1ccccc1-c1nc(-c2ccncc2)no1`: the Potency result in experiment [1], in experiment [2], in experiment [3] and in experiment [4] was “inactive” throughout.
In the case of `Cc1cc(C)c(NC(=O)CN(CC(=O)O)CC(=O)O)c(C)c1Br`, the Potency result in experiment [1], in experiment [2], in experiment [3] and in experiment [4] was “inactive” in each case.
For `CC(CCc1ccc2c(c1)OCO2)NN` (stereo unspecified), the Potency result in experiment [1], in experiment [2], in experiment [3] and in experiment [4] was “inactive” each time.
Turning to `Nc1cc(C(=O)O)ccc1Cl`, the Potency entry in experiment [1], in experiment [2], in experiment [3] and in experiment [4] was “inactive” each time.
`Cc1cnc(C)c(C)n1`: the Potency entry in experiment [1], in experiment [2], in experiment [3] and in experiment [4] was “inactive” throughout.
As to `CC(C)=CCCC(C)CCOC(=O)C(C)C` (stereo unspecified), the Potency entry in experiment [1], in experiment [2], in experiment [3] and in experiment [4] was “inactive” throughout.
`O=C1CCCCCCCCCCCCCCCO1`: the Potency result in experiment [1], in experiment [2], in experiment [3] and in experiment [4] was “inactive” in each case.
Take `CCN1CCOCC1`: the Potency result in experiment [1], in experiment [2], in experiment [3] and in experiment [4] was “inactive” throughout.
`CC(=O)c1ccc2c(c1)CCCC2`: the Potency result in experiment [1], in experiment [2], in experiment [3] and in experiment [4] was “inactive” throughout.
In the case of `Cc1cc(C)c(O)c(C(C)(C)C)c1`, the Potency result in experiment [1], in experiment [2], in experiment [3] and in experiment [4] was “inactive” each time.
With `CCCCCCCCC(C)=O`, the Potency result in experiment [1], in experiment [2], in experiment [3] and in experiment [4] was “inactive” each time.
